# Measurements reported in PubChem BioAssay.
# Tested on: Human papillomavirus type 1a protein E7 (residues 44-93)
# Assay: small molecules binding HPV E7 44-93 – biochemical, small-molecule microarray, residues 44-93, 635 nm fluorescence, primary screen (AID 1108);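 further: E7 fragment applied at 1 µg/mL in TBST for 1 h at 4 C; score combines spot fluorescence with its signal to noise ratio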
# Conditions: fluorescence 635 nm, higher = more signal
row,SMILES,composite z-score
1,CC(C)(C)OC(=O)CC[C@]1(C(=O)NCCN2CCOCC2)N=C(c2ccc(OCCCO)cc2)O[C@H]1c1ccccc1,1.18
2,C=CC[C@@]12N=C(c3ccc(OCCCO)cc3)O[C@@H]1c1ccccc1N(CCS(=O)(=O)c1ccccc1)C2=O,1.38
3,CCOC(=O)C[C@H]1[C@H](OC(=O)c2ccccc2-c2ccccc2)[C@@H](NC(=O)CC(C)C)c2cc(OCCCO)ccc2N1C(=O)c1ccc2ccccc2n1,0.046
4,COc1ccc(C(O)C2C=CC3C(=O)N(c4ccccc4)C(=O)C3N2Nc2ccccc2)cc1OCc1ccccc1 (stereo not drawn),1.48
5,NCCCCCNC(=O)[C@@H]1C[C@@H]2C(=O)N[C@@H](CCCCN)C(=O)N2[C@@H]1c1cccc(OCCO)c1,0.309
6,CCCCC(CC)C(O)C1C=CC2C(=O)N(c3ccccc3)C(=O)C2N1Nc1ccc([N+](=O)[O-])cc1 (stereo not drawn),1.37
7,CC(C)(C)OC(=O)CC[C@]1(C(=O)O)N=C(c2ccc(OCCCO)cc2)O[C@H]1c1ccccc1CN=[N+]=[N-],-0.391
8,C=C(/C(=C/C[C@@H](OC(=O)c1ccncc1)c1ccccc1OCCO)c1cc(C(=O)OC)ccc1OC)C(C)C,1.36
9,O=C1O[C@@H](c2ccccc2)[C@@H](c2ccccc2)N2[C@@H](c3ccccc3OCCO)[C@]3(C(=O)Nc4ccccc43)[C@@H](C(=O)NC[C@H](O)c3ccccc3)[C@H]12,0.705
10,COCCOC(=O)N1C(=O)[C@@]2(c3cc(C#CC4(O)CCCCCC4)ccc31)[C@H](c1ccccc1OCCO)N1[C@H](c3ccccc3)[C@H](c3ccccc3)OC(=O)[C@H]1[C@@H]2C(N)=O,-0.389
11,O=c1cccc(-c2cccc(Cl)c2)o1,0.0546
12,COCCOC(=O)N1C(=O)[C@@]2(c3cc(C#CC4=CCCCC4)ccc31)[C@H](C(=O)N1CCN(c3ncccn3)CC1)[C@H]1C(=O)O[C@H](c3ccccc3)[C@H](c3ccccc3)N1[C@@H]2c1ccc(O)cc1,0.683
13,COCC(=C=CC[C@H](O)c1ccc(OCCO)cc1)C[C@H](O)COCc1ccccc1,0.486
14,C=C[C@@H](COC(C)=O)NS(=O)(=O)c1ccc(Br)cc1,0.487
15,O=C1C2C=CC(C(O)c3cc(C(F)(F)F)cc(C(F)(F)F)c3)N(Nc3ccc([N+](=O)[O-])cc3)C2C(=O)N1c1ccccc1 (stereo not drawn),1.42
16,CC(=O)NCCCC[C@@H]1NC(=O)[C@@H]2C[C@H](C(=O)O)[C@H](c3ccc(O)cc3)N2C1=O,-0.745
17,COCCOC(=O)N1C(=O)[C@@]2(c3cc(C#CC4=CCCCC4)ccc31)[C@H](c1ccc(O)cc1)N1[C@H](c3ccccc3)[C@H](c3ccccc3)OC(=O)[C@H]1[C@@H]2C(=O)Nc1nc2ccccc2s1,0.909
18,CC(C)CNC(=O)[C@@H]1c2ccccc2C(=O)N(Cc2cc(F)cc(C(F)(F)F)c2)[C@H]1c1ccc(CO)cc1,-0.0365
19,C=C(C(=O)CC[C@H](OC(C)=O)c1cccc(OCCO)c1)C(C)C,-0.521
20,O=C1O[C@@H](c2ccccc2)[C@@H](c2ccccc2)N2[C@@H](c3ccc(O)cc3)[C@]3(C(=O)Nc4ccc(C#CCCO)cc43)[C@@H](C(=O)NC[C@H](O)c3ccccc3)[C@H]12,0.334
21,CCCN1C(=O)[C@]2(Cc3ccccc3)N=C(c3ccc(OCCCO)cc3)O[C@@H]2c2ccccc21,1.06
22,C[C@H]1C2=C3C(CC[C@H]4C(OCc5ccc(F)cc5C(F)(F)F)OC[C@](C)([C@@H]34)N(C(=O)OC(C)(C)C)C2)C2COC(=O)OCC21 (stereo partly drawn),1.35
23,O=C1c2ccccc2[C@](Cc2ccccc2I)(C(=O)NCCN2CCOCC2)[C@H](c2ccc(CO)cc2)N1Cc1ccccc1,1.41
24,COC(=O)[C@@]1(Cc2ccc(OC)cc2)[C@H]2c3cc(C(=O)N(C)C)n(Cc4nc5ccccc5[nH]4)c3C[C@H]2CN1C(=O)c1ccccc1,1.48
25,C[C@]1(C(=O)NC2CC2)c2ccccc2C(=O)N(Cc2ccc(OC(F)(F)F)cc2)[C@H]1c1ccc(CO)cc1,-0.633
26,CN(C)CCCNC(=O)[C@@H]1c2ccccc2C(=O)N(CC23CC4CC(CC(C4)C2)C3)[C@H]1c1ccc(CO)cc1,1.47
27,CC1CC/C=C\[C@H]2OC34C=CCN(C(C)C)C(=O)[C@H]3N(CCCCCO)C(=O)[C@@H]4C2C(=O)O1 (stereo partly drawn),-0.806
28,C=CCOC(=O)[C@H]1[C@@H]2C(=O)O[C@@H](c3ccccc3)[C@@H](c3ccccc3)N2[C@@H](c2ccc(OCCOC(=O)[C@H]3C[C@H]4C(=O)N[C@@H](Cc5ccccc5)C(=O)N4[C@H]3c3cccc(OCCO)c3)cc2)[C@]12C(=O)Nc1ccc(I)cc12,1.38
